Laboratory results published in PubChem BioAssay AID504809 (National Center for Advancing Translational Sciences (NCATS), 2011).
Records with an inconclusive call do not appear. Active and inactive are the calls of the source. The call rests on the fitted dose curve; in most records, active means well fitted curve in the direction sought with a large enough effect; inconclusive means small, poorly fitted or top-dose-only effect, or another doubt; inactive means no such curve, though single readings can be large or run the other way.

assay: Followup screen for small molecules that induce DNA re-replication in MCF 10A normal breast cells; conditions: MCF 10A DNA re-replication, Hoechst nuclear intensity, 48 h; series mostly up to 46.1 µM
Excerpt: NIH Molecular Libraries Probe Production Network [MLPCN] NIH Chemical Genomics Center [NCGC] MLPCN Grant: Fast Track K99 CA136555 Assay Provider: Melvin DePamphilis, NICHD, NIH Assay Overview Eukaryotic cells normally restrict genome duplication to once per cell division. When this process is aberrant, DNA re-replication occurs when cells reinitiate DNA replication before the first round of replication is complete. DNA re-replication induces the DNA damage response, arrests cell proliferation, and triggers apoptosis. The cell cycle components cyclin A, Cdt-1, Cdc6 and geminin are critical regulators of this process and their misregulation results in DNA re-replication in normal and cancer cells. To identify compounds that induce re-replication in normal cells, an image-based assay was used to measure DNA content of nuclei, as detected by the fluorescent DNA binding dye, Hoechst. Cell nuclei were imaged by a fluorescence scanning plate imager and compounds that induce DNA re-replication were identified by the increase of nuclei with elevated fluorescence intensity.
Assay Protocol Summary For screening, 250 cells in 5 uL/well were dispensed into black clear 1536-well plates (Aurora) using a solenoid-based dispenser. Following transfer of 23 nL compound or DMSO vehicle by a pin tool, the plates were incubated 48 hr at 37 C and 5% CO2. After addition of 1 uL/well Hoescht stain, the plates were incubated 40 min at 37 C, 5% CO2 and total intensity of fluorescent objects (nuclei) were enumerated by an Acumen Explorer Ex3 (TTP LabTech) fluorescence scanning plate imager (405 nm excitation, 500-530 nm emission). Keywords: NIH Roadmap, MLPCN, MLI, MLSMR, qHTS, NCGC, DNA replication, cancer

Compound	Potency
CS(C)=O.[Cl-].[Cl-].[Cu+2]	inactive
CCN(CC)C(=S)SSC(=S)N(CC)CC	21300 nM (active)
CC(=O)[O-].CS(C)=O.[Cu+]	inactive
CCN(CC)C(=S)SSC(=S)N(CC)CC.[Cl-].[Cl-].[Cu+2]	95 nM (active)
CC(=O)[O-].CCN(CC)C(=S)SSC(=S)N(CC)CC.[Cu+]	190 nM (active)
